Data published in PubChem BioAssay.
Activity calls are given as the source filed them. Unless noted, the rule behind the calls is not given here.

Tests used:
[1] = test system: Wnt5a (protein binding on small-molecule microarray); assay: small molecules binding Wnt5a protein – biophysical, small-molecule microarray, 635/667 nm fluorescence, primary screen (AID 1142); settings: 635 nm fluorescence, higher = more signal;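 note: fluorescence read at 667 nm with signal to noise per printed feature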
[2] = ATP-based viability of Huh7 replicon cells – cell-based, CellTiter-Glo luminescence, basal, 48 h, cytotoxicity control for HCV replication inhibitor project, primary screen (AID 1143); settings: higher = more signal, called active from +8 up or from −8 down;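 note: Huh7 hepatoma cells carrying a hepatitis C replication reporter with no stimulus; test concentration not given here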
[3] = Pseudomonas biofilm growth suppression – PAO1 strain, BacTiter-Glo luminescence, LB-PBS, primary screen (AID 1144); settings: P. aeruginosa PAO1 biofilm, 12 h, higher = more signal
[4] = basal CRE-LacZ reporter activity in PC12 – cell-based, unstimulated, primary screen (AID 1145); settings: no forskolin, luminescence, 4.5 h, higher = more signal, called active from +8 up or from −8 down
[5] = forskolin-driven CRE-LacZ activity in PC12 – cell-based, CRE-LacZ reporter, forskolin-stimulated, primary screen (AID 1146); settings: luminescence, 4.5 h, higher = more signal, called active from +8 up or from −8 down;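 note: PC12 cells with 6xCRE LacZ reporter stimulated by forskolin 10 µM; beta-galactosidase reporter signal reflecting CREB driven transcription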
[6] = target: Streptavidin (Streptomyces avidinii) (UniProt P22629); assay: compounds binding control protein streptavidin – biophysical, small-molecule microarray, 635/667 nm fluorescence, artefact control for SMM compound annotation, primary screen (AID 1147); settings: higher = more signal;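 note: signal reflects streptavidin binding to arrayed compounds as a control protein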
[7] = probe aInhba binding on compound microarray – biochemical, small-molecule microarray, 635/667 nm fluorescence, primary screen (AID 1148); settings: higher = more signal;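 note: score merges 667nm spot fluorescence with signal-to-noise for antibody binding to printed compounds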
[8] = target: Torsin-1A (Homo sapiens) (UniProt O14656); assay: TOR1A wild-type binding on microarray – cell lysate, small-molecule microarray, lysate, 635/667 nm, primary screen (AID 1149); settings: COS7 hTOR1A-WT lysate, 635 nm fluorescence, higher = more signal
[9] = target: Torsin-1A (Homo sapiens) (UniProt O14656); assay: torsin A mutant lysate binding on microarrays – cell lysate, small-molecule microarray, COS7 lysate, 635/667 nm fluorescence, primary screen (AID 1150); settings: COS7 hTOR1A mutant lysate, 635 nm fluorescence, higher = more signal;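 note: score pools 667 nm emission and signal to noise measuring lysate protein binding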
[10] = test system: Sonic hedgehog protein (Shh); assay: Sonic hedgehog microarray binding compounds – biochemical, small-molecule microarray, 635/667 nm fluorescence, primary screen (AID 1151); settings: 635 nm fluorescence, higher = more signal;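 note: Shh protein binding to compounds spotted on small-molecule microarray slides; score combines spot fluorescence intensity with signal-to-noise across triplicate slides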
[11] = optical density shifts of acrAB sulA E. coli – strain DRC41, OD650, 48 h, E. coli filamentation inducer project, primary screen (AID 1152); settings: higher = more signal, called active from +8 up or from −8 down;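 note: E. coli MC1000 strain DRC41 lacking acrAB efflux pump and sulA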
[12] = probe aLefty1 binding on compound microarray – biochemical, small-molecule microarray, 635/667 nm fluorescence, primary screen (AID 1153); settings: higher = more signal;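 note: score merges spot fluorescence with signal-to-noise ratio from the scanned slide images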
[13] = plasmodial surface anion channel blockers, osmotic lysis – cell-based, P. falciparum Indochina, OD700, 1 h, primary screen (AID 1154); settings: P. falciparum Indochina infected RBC osmotic lysis, higher = more signal, called active from +8 up or from −8 down
[14] = plasmodial surface anion channel blockers, osmotic lysis – cell-based, P. falciparum Indochina, OD700, 2 h, primary screen (AID 1155);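 note: lysis reports solute entry through the parasite surface anion channel PSAC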; settings: P. falciparum Indochina infected erythrocytes, higher = more signal, called active from +8 up or from −8 down
[15] = changes in parasitized red cell lysis, either direction – P. falciparum Indochina, OD700, 3 h, PSAC antagonist project, primary screen (AID 1156); settings: P. falciparum-infected erythrocytes, osmotic lysis, higher = more signal, called active from +8 up or from −8 down
[16] = plasmodial surface anion channel blockers, osmotic lysis – cell-based, P. falciparum Indochina, OD700, 18 h, primary screen (AID 1157); settings: P. falciparum Indochina infected erythrocytes, osmotic lysis OD700, 18 h; higher = more signal, called active from +8 up or from −8 down
[17] = S6 kinase pathway phospho-S6 level changes – cell-based, A549, cytoblot, luminescence, serum-stimulated, primary screen (AID 1158); settings: 5 h, higher = more signal;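 note: serum-stimulated A549 lung adenocarcinoma cells; signal is phosphorylated S6 detected by cytoblot immunostaining with HRP secondary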
[18] = target: NADPH oxidase 2 (Homo sapiens) (UniProt P04839); assay: compounds shifting NOX2 Amplex Red fluorescence – cell-based, HEK293-NOX2, PMA-stimulated, NOX inhibitor project, primary screen (AID 1159); settings: 45 min, higher = more signal, called active from +8 up or from −8 down; note: test concentration not given here
[19] = target: NADPH oxidase 4 (Homo sapiens) (UniProt Q9NPH5); assay: compounds shifting NOX4 Amplex Red fluorescence – cell-based, HEK293-NOX4, tetracycline-induced, NOX inhibitor project, primary screen (AID 1160); settings: HEK293-NOX4, Amplex Red H2O2 fluorescence, 45 min; higher = more signal, called active from +8 up or from −8 down
[20] = target: NADPH oxidase 5 (Homo sapiens) (UniProt Q96PH1); assay: compounds shifting NOX5 Amplex Red fluorescence – cell-based, HEK293-NOX5, NOX inhibitor project, primary screen (AID 1161); settings: HEK293-NOX5, ionomycin, 45 min, higher = more signal
Chain of NADPH oxidase 5 (Homo sapiens) (Q96PH1 whole entry, looked up): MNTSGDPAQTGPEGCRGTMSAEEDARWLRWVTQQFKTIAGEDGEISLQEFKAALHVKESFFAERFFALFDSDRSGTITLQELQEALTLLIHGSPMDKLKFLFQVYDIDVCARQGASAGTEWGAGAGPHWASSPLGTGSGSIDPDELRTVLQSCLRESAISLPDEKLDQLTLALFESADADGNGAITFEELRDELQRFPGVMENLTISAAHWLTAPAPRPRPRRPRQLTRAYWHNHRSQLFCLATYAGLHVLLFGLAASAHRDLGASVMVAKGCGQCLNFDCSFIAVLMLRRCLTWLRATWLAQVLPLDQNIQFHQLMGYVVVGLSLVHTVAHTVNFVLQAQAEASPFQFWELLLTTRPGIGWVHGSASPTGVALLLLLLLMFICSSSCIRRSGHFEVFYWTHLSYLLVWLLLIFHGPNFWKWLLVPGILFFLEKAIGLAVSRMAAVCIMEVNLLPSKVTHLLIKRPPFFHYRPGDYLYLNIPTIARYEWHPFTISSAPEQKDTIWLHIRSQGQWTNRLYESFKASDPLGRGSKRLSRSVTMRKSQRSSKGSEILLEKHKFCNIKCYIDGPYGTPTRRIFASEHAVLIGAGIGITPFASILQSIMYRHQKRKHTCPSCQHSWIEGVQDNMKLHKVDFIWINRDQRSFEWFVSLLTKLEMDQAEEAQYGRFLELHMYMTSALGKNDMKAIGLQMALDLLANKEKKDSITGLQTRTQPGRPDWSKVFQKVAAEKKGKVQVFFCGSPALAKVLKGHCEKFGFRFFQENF

Chain of Torsin-1A (Homo sapiens) (O14656 whole entry, looked up): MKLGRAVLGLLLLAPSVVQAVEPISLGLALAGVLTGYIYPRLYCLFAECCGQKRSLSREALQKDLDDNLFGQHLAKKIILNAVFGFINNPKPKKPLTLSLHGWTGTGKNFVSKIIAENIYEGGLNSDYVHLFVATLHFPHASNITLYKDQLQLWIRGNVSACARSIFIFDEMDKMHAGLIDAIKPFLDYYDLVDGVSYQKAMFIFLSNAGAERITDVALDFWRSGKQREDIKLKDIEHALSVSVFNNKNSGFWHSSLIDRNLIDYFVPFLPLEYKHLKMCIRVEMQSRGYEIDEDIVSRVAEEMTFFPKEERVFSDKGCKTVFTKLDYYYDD
Chain of NADPH oxidase 4 (Homo sapiens) (Q9NPH5 whole entry, looked up): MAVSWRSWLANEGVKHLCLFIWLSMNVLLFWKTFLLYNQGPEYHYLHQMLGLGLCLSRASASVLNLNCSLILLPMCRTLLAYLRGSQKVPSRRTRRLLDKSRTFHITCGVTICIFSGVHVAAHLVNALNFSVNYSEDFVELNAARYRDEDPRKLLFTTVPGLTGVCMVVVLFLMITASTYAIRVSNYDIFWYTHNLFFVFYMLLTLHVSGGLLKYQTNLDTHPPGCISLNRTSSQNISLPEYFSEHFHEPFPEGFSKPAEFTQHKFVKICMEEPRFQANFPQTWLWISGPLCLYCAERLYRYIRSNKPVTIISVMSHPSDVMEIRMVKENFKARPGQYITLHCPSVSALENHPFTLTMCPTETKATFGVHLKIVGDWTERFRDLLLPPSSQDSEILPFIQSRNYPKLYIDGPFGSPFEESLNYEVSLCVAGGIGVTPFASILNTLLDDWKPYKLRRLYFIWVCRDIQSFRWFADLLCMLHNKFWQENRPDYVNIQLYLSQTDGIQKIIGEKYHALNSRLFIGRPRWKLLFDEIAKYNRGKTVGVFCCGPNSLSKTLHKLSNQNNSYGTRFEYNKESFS
Chain of Streptavidin (Streptomyces avidinii) (P22629 whole entry, looked up): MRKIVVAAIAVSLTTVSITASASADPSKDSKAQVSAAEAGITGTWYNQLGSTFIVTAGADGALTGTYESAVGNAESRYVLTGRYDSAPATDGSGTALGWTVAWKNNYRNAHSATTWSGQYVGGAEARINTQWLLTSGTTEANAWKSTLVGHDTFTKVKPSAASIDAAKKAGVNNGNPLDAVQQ
Chain of NADPH oxidase 2 (Homo sapiens) (P04839 whole entry, looked up): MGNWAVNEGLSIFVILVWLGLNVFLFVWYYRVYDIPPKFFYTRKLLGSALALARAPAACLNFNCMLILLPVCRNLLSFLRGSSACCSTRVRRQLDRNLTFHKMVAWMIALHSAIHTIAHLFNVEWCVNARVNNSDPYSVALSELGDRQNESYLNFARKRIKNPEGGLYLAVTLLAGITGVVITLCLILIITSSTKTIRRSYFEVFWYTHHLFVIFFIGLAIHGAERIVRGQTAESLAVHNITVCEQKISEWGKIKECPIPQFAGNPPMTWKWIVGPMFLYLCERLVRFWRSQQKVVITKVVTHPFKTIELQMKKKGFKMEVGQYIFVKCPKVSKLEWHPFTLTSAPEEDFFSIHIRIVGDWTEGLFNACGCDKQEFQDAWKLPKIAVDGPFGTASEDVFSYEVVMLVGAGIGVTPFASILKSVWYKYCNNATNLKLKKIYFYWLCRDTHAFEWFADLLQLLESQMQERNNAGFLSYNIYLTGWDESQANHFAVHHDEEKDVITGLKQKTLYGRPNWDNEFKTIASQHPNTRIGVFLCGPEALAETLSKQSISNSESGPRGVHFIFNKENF

Row | Compound | composite z-score [1] | z-score [2] | z-score [3] | z-score [4] | z-score [5] | composite z-score [6] | composite z-score [7] | composite z-score [8] | composite z-score [9] | composite z-score [10] | z-score [11] | composite z-score [12] | z-score [13] | z-score [14] | z-score [15] | z-score [16] | z-score [17] | z-score [18] | z-score [19] | z-score [20]
1 | CCCCN1CC=CC23O[C@@H]4/C=C\CCCOC(=O)C4[C@H]2C(=O)N(C(CO)C(C)C)[C@@H]3C1=O (stereo not given in full) | -0.256 | -0.352 (inactive) | 1.3 (inactive) | -0.22 (inactive) | -0.182 (inactive) | -0.275 | 0.419 | -0.277 | -0.455 | 1.14 | -0.539 (inactive) | -0.178 | 1.47 (inactive) | 0.701 (inactive) | 0.434 (inactive) | 0.505 (inactive) | -0.515 | 1.71 (inactive) | 0.808 (inactive) | 1.69
2 | CCCC#C[Si](O[C@H](CC)c1cn(Cc2ccccc2)nn1)(C(C)C)C(C)C | 0.24 | -1.01 (inactive) | 0.171 (inactive) | -0.374 (inactive) | 0.04 (inactive) | 1.72 | 0.0541 | 0.732 | 0.563 | 1.27 | 0.991 (inactive) | 0.687 | 0.708 (inactive) | 0.3 (inactive) | -0.929 (inactive) | 0.358 (inactive) | 0.113 | 0.442 (inactive) | -0.11 (inactive) | 0.521
3 | C=C(C)[C@@H]1CC=C(C(O)C2C=CC3C(=O)N(c4ccccc4)C(=O)C3N2Nc2ccc([N+](=O)[O-])cc2)CC1 (stereo not given in full) | 0.331 | -1.14 (inactive) | -1.4 (inactive) | -0.527 (inactive) | -0.605 (inactive) | 1.5 | 0.19 | 0.875 | 0.685 | 1.11 | -1.58 (inactive) | 0.37 | 5.76 (inactive) | 1.9 (inactive) | 1.34 (inactive) | 1.79 (inactive) | -0.456 | -0.962 (inactive) | -2.07 (inactive) | -2.96
4 | COc1cc(C(O)C2C=CC3C(=O)N(c4ccccc4)C(=O)C3N2Nc2ccccc2F)cc(OC)c1OC (stereo not given) | 0.36 | -1.73 (inactive) | 0.0706 (inactive) | 1.61 (inactive) | 1.05 (inactive) | 0.135 | 0.177 | 0.0422 | 0.8 | 0.429 | -1.19 (inactive) | 0.149 | 5.94 (inactive) | 1.25 (inactive) | -0.276 (inactive) | 0.462 (inactive) | -1.01 | -1.67 (inactive) | -4.07 (inactive) | -3.16
5 | O=C(NCc1ccccc1)[C@@H]1c2ccccc2C(=O)N(Cc2cc(C(F)(F)F)cc(C(F)(F)F)c2)[C@H]1c1ccc(CO)cc1 | 0.145 | -1.69 (inactive) | -1.69 (inactive) | 0.0387 (inactive) | 0.119 (inactive) | 0.556 | -0.0405 | -0.137 | 0.759 | 1.93 | -0.0343 (inactive) | 0.0004 | 2.87 (inactive) | 0.55 (inactive) | 2.48 (inactive) | 0.352 (inactive) | -0.0959 | 0.736 (inactive) | 0.284 (inactive) | 1.52
6 | CN(C)CCCNC(=O)[C@@]1(Cc2ccccc2I)c2ccccc2C(=O)N(C2CCCCC2)[C@H]1c1ccc(CO)cc1 | 0.418 | -5.91 (inactive) | 1.69 (inactive) | 2.12 (inactive) | 1.76 (inactive) | 1.19 | 0.41 | 0.305 | 0.794 | 0.618 | -2.04 (inactive) | 0.482 | 2.37 (inactive) | -0.0009 (inactive) | -2.34 (inactive) | -0.456 (inactive) | -2.25 | -9.9 (active) | -4.06 (inactive) | -3.65
7 | [N-]=[N+]=Nc1ccccc1C[C@@]1(C(=O)NCc2ccccc2)N=C(c2ccc(OCCCO)cc2)O[C@@H]1c1ccccc1N=[N+]=[N-] | 0.897 | -5.79 (inactive) | -0.424 (inactive) | 0.596 (inactive) | -2.3 (inactive) | 0.905 | 0.767 | 0.123 | 0.388 | 0.473 | 0.0484 (inactive) | 0.399 | 31.4 (active) | 24.3 (active) | 2.08 (inactive) | 0.984 (inactive) | 1.38 | -4.79 (inactive) | -2.16 (inactive) | -1.67
8 | CCCCC(O)C1C=CC2C(=O)N(c3ccccc3)C(=O)C2N1Nc1ccc(C#N)cc1 (stereo not given) | -0.0416 | 0.739 (inactive) | -1.25 (inactive) | 0.632 (inactive) | 0.719 (inactive) | 0.718 | 0.545 | 0.242 | 0.179 | -0.492 | -0.964 (inactive) | 0.598 | 16.7 (active) | 2.94 (inactive) | 2.36 (inactive) | 1.39 (inactive) | -0.809 | -0.444 (inactive) | -4.26 (inactive) | -1.98
9 | COc1ccc([Si](C)(C)[C@@H]2[C@@H](CC(=O)N3CCC[C@H]3CO)O[C@]3(C(=O)N(Cc4cccc(N5CCCCC5=O)c4)c4ccccc43)[C@H]2C)cc1 | -0.104 | -2.77 (inactive) | -0.331 (inactive) | 0.105 (inactive) | -0.95 (inactive) | -0.164 | -0.176 | 0.594 | 0.81 | 1.68 | 0.422 (inactive) | 0.0046 | 3.85 (inactive) | 1.23 (inactive) | -1.02 (inactive) | 0.278 (inactive) | 0.067 | 2.88 (inactive) | 1.64 (inactive) | 4.73
